In the library only some 1.6% were active in any assay of this set; here they are far more common.
KCNQ2 enhance – potentiators of rat KCNQ2 potassium channel | CHO-K1 KCNQ2, FluxOR thallium flux fluorescence; hits give high values | B-score at 10 µM | actives 0.54% (n = 310,000) | AID 2239, 2010;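 active means fluorescence ratio B-score at least 3 SD of library B-scores, with initial fluorescence B-score within 3 of them, cut at about 5.3 in these data; same plate scores as AID 2156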;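 further: B-score of peak minus minimum over baseline fluorescence ratio after K+ and Tl+ stimulus; positive B-score means potentiation of KCNQ2 with more thallium influx and brighter signal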
Target sequence (O88943 whole entry, looked up): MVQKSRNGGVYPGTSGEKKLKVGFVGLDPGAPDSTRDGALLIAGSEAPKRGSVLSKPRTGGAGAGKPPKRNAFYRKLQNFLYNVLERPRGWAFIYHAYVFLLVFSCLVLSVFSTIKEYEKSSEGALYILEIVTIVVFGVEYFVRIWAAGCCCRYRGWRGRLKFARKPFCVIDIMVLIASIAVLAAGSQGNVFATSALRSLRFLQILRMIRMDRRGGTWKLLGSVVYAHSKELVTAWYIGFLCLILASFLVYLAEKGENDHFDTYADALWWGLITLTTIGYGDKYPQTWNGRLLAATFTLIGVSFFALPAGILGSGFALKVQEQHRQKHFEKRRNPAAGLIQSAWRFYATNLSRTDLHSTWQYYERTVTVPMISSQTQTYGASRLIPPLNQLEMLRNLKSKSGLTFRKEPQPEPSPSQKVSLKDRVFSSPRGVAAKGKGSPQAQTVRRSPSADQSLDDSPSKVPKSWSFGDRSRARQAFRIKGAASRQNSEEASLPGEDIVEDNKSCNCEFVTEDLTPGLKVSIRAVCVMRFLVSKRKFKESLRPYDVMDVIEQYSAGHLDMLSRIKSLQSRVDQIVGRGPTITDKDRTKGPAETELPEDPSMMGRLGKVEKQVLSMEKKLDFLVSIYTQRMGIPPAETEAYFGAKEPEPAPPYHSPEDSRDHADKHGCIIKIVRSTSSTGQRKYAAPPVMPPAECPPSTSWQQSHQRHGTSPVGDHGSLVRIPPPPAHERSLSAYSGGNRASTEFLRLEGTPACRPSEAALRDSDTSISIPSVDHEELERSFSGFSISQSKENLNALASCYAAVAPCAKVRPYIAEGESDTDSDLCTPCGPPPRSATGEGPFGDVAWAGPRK
KCNQ2 inh – rat KCNQ2 potassium channel inhibitors, primary screen, cell-based, CHO-K1, FluxOR thallium flux, B-score | Potassium voltage-gated channel subfamily KQT member 2 (Rattus norvegicus), O88943 | 20 min; hits give low values | B-score at 10 µM | actives 1.1% (n = 310,000);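 active means fluorescence ratio B-score at most minus 3 library SDs, with starting brightness B-score within 2 library SDs, cut at about -5.5 in these data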
Active calls of the source: *; i = inactive; nt = not tested or not shown.

SMILES	KCNQ2 enhance	KCNQ2 inh
Cc1ccc(F)cc1NC(=O)CSc1nnc(CNC(=O)c2ccco2)n1C	2.8	i
O=C(Nc1ccc(-c2nc3ccccc3[nH]2)cc1)c1cccc(N2C(=O)CCC2=O)c1	1.6	i
CCOc1ccccc1NC(=O)C(OC(=O)c1cc(C)oc1C)c1ccccc1 (stereo not given)	-5.8	-5.8*
CCC(=O)Nc1nc2ccccc2n1CCN1CCOCC1	nt	i
C=CCN(CC=C)C(=O)C(=O)c1ccn(-c2c(C)csc2C(=O)OC)c1	nt	i
Cc1sc2ncn(CCn3cnc4sc(C)c(C)c4c3=O)c(=O)c2c1C	nt	i
COc1ccccc1-c1cc(C(=O)N2CCCc3ccccc32)no1	-6	-6*
CC(C)(C)n1nc2c(c1NC(=O)COc1ccc(Cl)cc1)CSC2	nt	i
Cc1c(Cl)cccc1NC(=O)CNc1cccc(C(F)(F)F)c1	-6	-6*
Cc1ccc(C)c(OCc2cc(C(=O)N3C[C@@H](C)O[C@@H](C)C3)no2)c1	1.4	i
CC(C)c1nc(SCC(=O)N2CCN(c3ccccc3)CC2)c2c(=O)n(C)c(=O)n(C)c2n1	6.2*	i
O=C(Nc1ccccc1)Nc1cccc(C(F)(F)F)c1	nt	i
Cc1nn(C(C)(C)C)c(OC(=O)c2ccco2)c1Sc1ccccc1	-6.1	-6.1*
C=CCN(c1ccccc1)S(=O)(=O)c1cccc(C(=O)NCC(c2ccc(F)cc2)N2CCOCC2)c1 (stereo not given)	-6	-6*
COc1ccc(NCc2ccsc2)cc1	0.47	i
Cc1ccc(C(=O)O)cc1N1C(=O)c2cccc3c([N+](=O)[O-])ccc(c23)C1=O	nt	i
O=C(CN1C(=O)NC2(CCCC2)C1=O)Nc1nc2ccc(F)cc2s1	0.27	i
Clc1cccc(CN2CCc3c([nH]c4ccccc34)C2)c1	nt	i
COc1ccccc1NC(=O)CN(Cc1ccco1)C(=O)c1cccs1	nt	i
CCCCn1c(=N)n(CC(O)COc2ccc(C)cc2)c2ccccc21 (stereo not given)	nt	i
CC1CC1C(=O)NCCc1ccc(Cl)cc1 (stereo not given)	0.51	i
Cc1[nH]n(-c2ccccc2)c(=O)c1N=Nc1cccc(C(=O)O)c1	2.4	i
Clc1cc(Cl)cc(CSc2nnc(-c3sccc3-n3cccc3)o2)c1	-5.9	-5.9*
CC(NC(=O)c1ccccc1)C(c1cccs1)N1CCOCC1 (stereo not given)	0.06	i
Cn1ncc(C#N)c1/N=C/N(Cc1ccccc1)Cc1ccccc1	-5.7	-5.7*
SMILES	KCNQ2 enhance	KCNQ2 inh
CCOC(=O)C1=C(C)NC(=S)NC1c1ccc(-c2ccc(Cl)cc2)o1 (stereo not given)	7.8*	i
NNC(=O)c1ccc(COc2ccc3ccccc3c2)o1	1.2	i
COc1ccccc1NC(=S)NCCSc1ccc(Cl)cc1	nt	i
CC(C)(C)OC(=O)N1CCC[C@H]1c1nnc(SCc2c(Cl)cccc2Cl)o1	nt	i
CCOC(=O)C1CCN(S(=O)(=O)c2ccc(OC)c(Cl)c2)CC1	nt	i
O=C(Nc1cccc(S(=O)(=O)N2CCCCC2)c1)c1ccc([N+](=O)[O-])o1	8.5*	i
CCC1CCCCN1C(=O)CCc1nnc(Cc2cc(OC)ccc2OC)o1 (stereo not given)	nt	i
CC(=O)NNc1nc2ccccc2s1	0.39	i
C=C(C)c1cccc(C(C)(C)NC(=O)Nc2ccccc2OCC)c1	8.7*	i
CNS(=O)(=O)c1cccc(C(=O)OCC(=O)/C=C2/N(C)c3ccccc3C2(C)C)c1	1.3	i
O=C(CCN1C(=O)c2cccc3cccc(c23)C1=O)NCc1ccco1	nt	i
Cc1cc(C(=O)NC2CC(C)(C)Cc3c2cnn3-c2ccccc2C)c(C)o1 (stereo not given)	-5.7	-5.7*
Cc1cccc(C)c1OCC(=O)N(Cc1ccc(N(C)C)cc1)C1CCS(=O)(=O)C1 (stereo not given)	nt	i
Fc1ccccc1OCCCCN1CCCCC1	0.64	i
O=C(NNC(=S)NC(=O)c1sc2ccccc2c1Cl)c1ccc(Cl)cc1	13*	i
Cc1cc(C)c(OCCNCc2ccccc2)c(C)c1	nt	i
COc1ccc(OCC(O)CNS(=O)(=O)c2cccc(Cl)c2)cc1 (stereo not given)	0.32	i
CC1CCN(c2ccccc2NC(=O)c2cc([N+](=O)[O-])ccc2N2CCOCC2)CC1	-5.7	-5.7*
CC(=O)N1c2ccc(S(=O)(=O)N3CCCC(C(=O)NCc4ccccc4Cl)C3)cc2CC1C (stereo not given)	-6.2	-6.2*
Cc1ccc2cc(CN(Cc3cccs3)C(=O)c3ccco3)c3nnnn3c2c1C	-6	-6*
O=C(Nc1ccccc1NC(=O)c1csnn1)c1csnn1	nt	i
O=C(Cn1nnc(-c2ccccc2)n1)N1CCCCC1	1.5	i
COc1ccc(CNCc2ccncc2)c(OC)c1	1.5	i
CS(=O)(=O)c1ccc(C(=O)Nc2ccc(N3CCCCC3)cc2)c(Cl)c1	0.36	i
Cc1ccc(C(=O)/C=C\C(=O)c2ccc(C)cc2)cc1	-5.7	-5.7*
SMILES	KCNQ2 enhance	KCNQ2 inh
COc1cccc(CN(C)C(=O)CNC(=O)c2ccc(-c3ccccc3)cc2)c1OC	nt	i
CCc1nn2cc(C(=O)c3cc(Cl)ccc3O)cnc2c1-c1ccc(F)cc1	-5.6	-5.6*
COc1ccc(N2CCN(C(=O)CCCSc3nc4ccccc4[nH]3)CC2)cc1	nt	i
CCCC(=O)Nc1sc(Cc2ccccc2)c(C)c1C(N)=O	0.31	i
Cc1nc(C(=O)N2CCC(n3nccc3NC(=O)Nc3ccccc3Cl)CC2)cs1	0.42	i
CCOc1cc(NC(=S)NCC2CCCO2)c(OCC)cc1NC(=O)c1ccccc1C (stereo not given)	0.54	i
O=C(Nc1ccccc1Br)C1CC(=O)N(c2ccc3c4c(cccc24)CC3)C1 (stereo not given)	0.03	i
O=C1NCC(COc2ccc(Cl)cc2)O1 (stereo not given)	nt	i
COC1=CC(=O)C(O)=C(CCCCCCC/C=C/CCCCCCCC2=C(O)C(=O)C=C(OC)C2=O)C1=O	-6.6	-6.6*
COc1ccc(CN(C)CC(=O)Nc2cccc3ccccc23)cc1F	-5.8	-5.8*
CC(C)(C)OC(=O)[C@H]1[C@H](c2ccc([N+](=O)[O-])cc2)C2(C(=O)c3ccccc3C2=O)C2c3ccccc3C=NN21 (stereo not given in full)	-6.1	-6.1*
Cc1ccc(OCC(=O)N/N=C2\CCOc3c(C)cccc32)cc1	-6.8	-6.8*
Cc1nn(C)c2ncc(C(N)=O)c(Oc3ccc(Cl)cc3)c12	0.43	i
Cc1ccc(S(=O)(=O)/N=C(/NC(=S)Nc2ccccc2)c2ccccc2)cc1	nt	i
COc1ccc(/C=C(\C#N)C(=O)C(C)(C)n2cncn2)cc1	0.1	i
COc1ccc(/C(N)=N/OC(=O)CC2CCCCC2)cc1OC	0.35	i
Nc1nonc1-n1nnc(C(=O)N/N=C/c2cc(Cl)ccc2O)c1CN1CCCCCC1	nt	i
Cc1ccc(N(CC2CO2)S(=O)(=O)c2ccc([N+](=O)[O-])cc2)cc1 (stereo not given)	-6.8	-6.8*
CCC1(CC)NC(=O)N(CC(=O)OC(C)C(=O)Nc2cc([N+](=O)[O-])ccc2OC)C1=O (stereo not given)	0.27	i

High-throughput results from PubChem.
